According to PubChem BioAssay (NCI):
This is part of a sample that, as a whole, favours compounds with a hit. Of some 83,000 tested, about 20% had one in any assay.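 Compound tested at a single concentration for 48 hours in 96-well plates; a percent growth value below 10 was scored as active.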 Values without a mark were called inactive. Activity calls are given as the source filed them.

What was measured:
Experiment in all cases: NCI-60 one-dose screen, 48 h (100 = growth as untreated, 0 = no growth, -100 = all killed)
Settings in all cases: 10 µM unless noted
EKVX NSCLC = tested on: EKVX NSCLC
SN12C renal = tested on: SN12C renal
UO-31 renal = tested on: UO-31 renal
ACHN renal = tested on: ACHN renal
CAKI-1 renal = tested on: CAKI-1 renal
A498 renal = tested on: A498 renal
CCRF-CEM leukemia = tested on: CCRF-CEM leukemia
MOLT-4 leukemia = tested on: MOLT-4 leukemia
SR leukemia = tested on: SR leukemia
RPMI-8226 leukemia = tested on: RPMI-8226 leukemia
OVCAR-8 ovarian = tested on: OVCAR-8 ovarian
OVCAR-5 ovarian = tested on: OVCAR-5 ovarian
OVCAR-4 ovarian = tested on: OVCAR-4 ovarian
SK-OV-3 ovarian = tested on: SK-OV-3 ovarian
IGROV1 ovarian = tested on: IGROV1 ovarian
HS 578T breast = tested on: HS 578T breast
NCI/ADR-RES ovarian = tested on: NCI/ADR-RES ovarian
T-47D breast = tested on: T-47D breast
OVCAR-3 ovarian = tested on: OVCAR-3 ovarian

Row | Structure (SMILES) | growth (EKVX NSCLC) | growth (SN12C renal) | growth (UO-31 renal) | growth (ACHN renal) | growth (CAKI-1 renal) | growth (A498 renal) | growth (CCRF-CEM leukemia) | growth (MOLT-4 leukemia) | growth (SR leukemia) | growth (RPMI-8226 leukemia) | growth (OVCAR-8 ovarian) | growth (OVCAR-5 ovarian) | growth (OVCAR-4 ovarian) | growth (SK-OV-3 ovarian) | growth (IGROV1 ovarian) | growth (HS 578T breast) | growth (NCI/ADR-RES ovarian) | growth (T-47D breast) | growth (OVCAR-3 ovarian)
1 | CC(C)(C)OC(=O)N1C(=O)c2c(c3c4ccccc4[nH]c3c3ccc4ccccc4c23)C1=O | 67.7% | 52.6% | 40.4% | 34.5% | 26% | -2.67% (active) | 44.4% | 38.2% | 23% | 45.4% | 60.7% | 63.8% | 77.4% | 45.7% | 52.7% | 49.7% | 75.5% | 32.6% | 
2 | C[C@@H](Nc1c(C#N)cnc2ccc(-c3cnc(N)nc3)cc12)c1ccccc1 | 4.11% (active) | 11.8% | 4.65% (active) | 6.57% (active) | 1.83% (active) | -37.8% (active) | 14% | 0.24% (active) | 7.92% (active) | -26.9% (active) | 17.1% | 20.9% | 4.34% (active) | -2.04% (active) | -32.6% (active) | -13.6% (active) | 22.5% | 3.05% (active) | 9.52% (active)
3 | COc1ccc(-c2nc3ccc(-c4nnc(SCC(=O)Nc5ccc(C(=O)/C=C/c6ccc(Cl)cc6)cc5)o4)cc3[nH]2)cc1OC | 91.9% | 94.9% | 87% | 94.3% | 100% | 100% | 100% | 75.8% | 73% | 75.5% | 106% | 95.2% | 108% | 111% | 91.9% | 96% | 108% | 89.4% | 116%
4 | O=C(CN1CCOCC1)NNc1ncnc2ccccc12 | 85.7% | 89.4% | 71.5% | -91% (active) | 93.9% | 111% | 13.8% | 74.6% | 68.3% | 90.9% | 102% | 69.3% | 96.1% | 107% | 79.3% | 89.5% | 104% | 41.6% | 64.7%
5 | CCOC(=O)c1csc(NC(=O)CSc2nc3sc4c(c3c(=O)n2-c2ccc(Cl)cc2)CCCC4)n1 | 90.6% | 94.9% | 77.2% | 102% | 92% | 88.1% | 100% | 81.1% | 95.9% | 92.5% | 97.6% | 97.9% | 103% | 135% | 89.6% | 97.3% | 107% | 87% | 138%
6 | CC(=O)Oc1ccccc1C(=O)Nc1ccc(C(=O)/C=C/c2ccncc2)cc1 | 71.7% | 33.5% | 44.4% | 0.759% (active) | 62.6% | 100% | 10.2% | 23.1% | -15.2% (active) | -25.8% (active) | 82.4% | 64.4% | 87.5% | 111% | 10.3% | 69.5% | 91.8% | 53.4% | 33.2%
7 | Clc1ccc2oc3c(OCCCn4ccnc4)c4ccccc4nc3c2c1 | 71.9% | 56.3% | 43.9% | 34.8% | 38.5% | 8.47% (active) | 59.6% | 24.7% | 32.5% | 67% | 44.3% |  | 74.5% | 112% | 55% | 87.8% | 56.4% | 74.6% | 101%
8 | Cc1nc(-c2cc3ccccc3oc2=O)ccc1C(=O)/C=C/c1ccc(Cl)c(Cl)c1 | 92.1% | 99.8% | 89.4% | 93.1% | 95.7% | 93.8% | 104% | 102% | 94.9% | 101% | 99.5% | 113% | 107% | 127% | 104% | 90.7% | 105% | 104% | 111%
9 | COc1cc(-c2nc3ccc(-c4nnc(SCC(=O)Nc5ccc(C(=O)/C=C/c6ccc(Cl)cc6)cc5)o4)cc3[nH]2)cc(OC)c1OC | 99.5% | 90.4% | 84% | 96.8% | 97.2% | 83.2% | 81.6% | 79.5% | 60.4% | 57.2% | 92.5% | 99.2% | 100% | 121% | 81.6% | 87.9% | 106% | 80.4% | 97.9%
10 | COc1ccc(-c2cc(C(=O)N=Nc3c(O)[nH]c4ccccc34)c3ccccc3n2)cc1OC | 91.9% | 94.6% | 85.2% | 102% | 94.9% | 82.1% | 100% | 102% | 102% | 99.4% | 98% | 91% | 99.3% | 103% | 90.2% | 97% | 92.1% | 87.3% | 109%
11 | CC(=O)Oc1ccccc1C(=O)Nc1ccc(C(=O)/C=C/c2cccs2)cc1 | 103% | 104% | 105% | 112% | 96.2% | 80.7% | 99.7% | 104% | 93.9% | 96.2% | 107% | 109% | 104% | 132% | 116% | 120% | 106% | 100% | 122%
12 | CC(C)(O)c1cncc(-c2ccc3ncnc(N4CCc5cc(F)c(Cl)cc54)c3c2)c1 | -2.39% (active) | 18.6% | 6.25% (active) | 11.3% | 10.6% | -39.6% (active) | 22.2% | 0.627% (active) | 18% | 6.02% (active) | 25.9% | 25.9% | 20.2% | 1.96% (active) | -35.7% (active) | -8.48% (active) | 31.1% | 4.63% (active) | 5.16% (active)
13 | Cc1cccc2sc(/N=C(\N)C(Cl)(Cl)Cl)nc12 | 71% | 110% | 90.5% | 98.4% | 85.3% | 92.7% | 107% | 103% | 100% | 105% | 102% | 119% | 97.4% | 101% | 98.3% | 97.1% | 108% | 74.8% | 115%
14 | c1ccc2c(NCCCn3ccnc3)c3oc4ccccc4c3nc2c1 | 3.11% (active) | -10.8% (active) | 0.573% (active) | -7.51% (active) | -8.49% (active) | -18.2% (active) | 15% | -3.87% (active) | -2.89% (active) | -25.4% (active) | -16.9% (active) | 1.5% (active) | -10.6% (active) | 16.5% | -6.93% (active) | 19.7% | 2.5% (active) | 17% | 5.25% (active)
15 | CCN1C(=S)N(CC)C2C1N=C(SC)N2/N=C/C=C/c1ccccc1[N+](=O)[O-] (configuration not stated) | 93.6% | 91.8% | 94.8% | 78.1% | 76.5% | 111% | 93.1% | 82.1% | 75% | 83.4% | 84.7% | 98.2% | 83.6% | 109% | 106% | 88.1% | 94.3% | 88.4% | 121%
16 | CCC/C=C/C=C/C(=O)N[C@@H](Cc1cc(F)cc(F)c1)C(=O)N[C@@H]1C(=O)N2CCC[C@H]2C(=O)N2CCCC[C@H]2C(=O)N[C@@H](C)C(=O)N2C[C@H](C)C[C@H]2C(=O)O[C@H]1C | 32.1% | 20.3% | 29.7% | 23.1% | 11.5% | 3.26% (active) | 28.9% | 34.7% | 27.1% | -0.71% (active) | 18.4% | 24.6% | 22.3% | 30% | 40.8% | 31% | 20.8% | 15.9% | 19.1%
